# Assay results published in PubChem BioAssay.
# Results filed as inconclusive are left out. Activity calls are given as the source filed them.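 The calls were made as follows, unless noted: active = normalized viability below 100% at a tested concentration; inactive = the rest.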
# Experiments:
# [1] = viability loss in pontine glioma line – cell-based, SU-DIPG-XVII, MIPE5.0, CellTiter-Glo, qHTS, dose response (AID 1347060; cut-off not given, nearly all actives have AC50 up to about 26 µM;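 as to AC50: cells exposed to compound for 48 hours before viability readout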); conditions: CellTiter-Glo ATP luminescence
# [2] = viability loss in pontine glioma line – cell-based, SU-DIPG-XIII, MIPE5.0, CellTiter-Glo, qHTS, dose response (AID 1347064; cut-off not given, nearly all actives have AC50 up to about 23 µM;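 as to AC50: cells exposed to compound for 48 hours before the viability read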); conditions: CellTiter-Glo ATP luminescence
# [3] = viability loss in pontine glioma line – cell-based, SU-DIPG-XXV, MIPE5.0, CellTiter-Glo, qHTS, dose response (AID 1347065; cut-off not given, nearly all actives have AC50 up to about 26 µM;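 also: cells exposed to compound for 48 hours before ATP readout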); conditions: CellTiter-Glo ATP luminescence
# [4] = JHH-DIPG-1 glioma cell viability, MIPE5.0 library, CellTiter-Glo luminescence, qHTS (AID 1347067; cut-off not given, nearly all actives have AC50 up to about 26 µM;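 also: cells exposed to compound for 48 hours before readout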); conditions: JHH-DIPG-1 glioma viability, CellTiter-Glo ATP luminescence
# [5] = growth inhibition of DIPG cells – cell-based, MIPE5.0 library, qHTS (AID 1347068; cut-off not given, nearly all actives have IC50 up to about 30 µM); conditions: SU-DIPG-XXV viability
# [6] = drug combination growth inhibition, ovarian cancer – cell-based, oncology-focused library, rucaparib conditional, profiling panel (AID 1508598); conditions: patient-derived ovarian cancer cells, CellTiter-Glo viability, 144 h, stronger effect = lower value
# [7] = viability loss with induced miR-34 in A549 – imaging, A549 dox-inducible miR-34, nuclei and caspase counts, primary screen (AID 1347080;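 active = compounds whose cell count with miR-34 switched on is under 0.7 times the count with it off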); conditions: A549 miR-34 inducible, Hoechst nuclei count, 48 h
# [8] = MELAS cybrid and Rieske KO viability enhancers – cell-based, MELAS cybrids, Rieske KO mouse fibroblasts, CellTiter-Glo, primary screen (AID 1508586;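 active = mean z-score across replicates of 1.96 or higher in either the MELAS or the Rieske mutant cell line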;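 also: z relative to plate mean and SD of compound and empty wells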); conditions: low glucose
# [9] = growth inhibition, single agent or in combination, cell-based, chromothripsis tumors, cisplatin or BGB combos (AID 1671449; in the data active = inhibition above about 80%;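 also: cells exposed for 96 hours; 0% = vehicle DMSO and 100% = killing by high DMSO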); conditions: LFS_MB_P medulloblastoma cells
# [10] = growth inhibition, single agent and combos, cell-based, chromothripsis tumors, cisplatin or BGB combos (AID 1671450; in the data active = inhibition above about 80%;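 also: cells exposed to compound for four days; 0% = vehicle DMSO and 100% = cell killing by high DMSO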); conditions: HDN33 neuroblastoma cells, stronger effect = higher value
# [11] = growth inhibition, single agents and combos, ICB984, cell-based, cisplatin or BGB combos, synergistic combos for chromothripsis tumors (AID 1671451; call rule not given here;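 also: cells exposed for 96 hours before readout; 0% = vehicle DMSO and 100% = killing by high DMSO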); conditions: ICB984 medulloblastoma cells, drug combinations, stronger effect = higher value
# [12] = growth inhibition, single agents and combos, LFS_MB_1R, cell-based, cisplatin or BGB combos, synergistic combos for chromothripsis tumors (AID 1671452; in the data active = inhibition above about 80%;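 also: cells exposed for 96 hours before readout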); conditions: LFS_MB_1R medulloblastoma cells, stronger effect = higher value
# [13] = growth inhibition, single agents and combos, HTB85, cell-based, BGB or cisplatin IC20 combos, synergistic combos for chromothripsis tumors (AID 1671453; in the data active = inhibition above about 80%;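 also: cells exposed for 96 hours before readout; 0% = vehicle DMSO and 100% = high DMSO killing control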); conditions: HTB85 osteosarcoma cells, drug combinations, stronger effect = higher value
# [14] = growth inhibition, single agents and combos, CRL2098, cell-based, BGB or cisplatin IC20 combos, synergistic combos for chromothripsis tumors (AID 1671454; in the data active = inhibition above about 80%;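 also: cells exposed for 96 h before readout; 0% = vehicle DMSO and 100% = killing by high DMSO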); conditions: CRL2098 osteosarcoma cells, drug combinations, stronger effect = higher value
# [15] = growth inhibition, single agents and combos, HD-MB03, cell-based, BGB or cisplatin IC20 combos, synergistic combos for chromothripsis tumors (AID 1671455; in the data active = inhibition above about 83%;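 also: 0% = vehicle DMSO and 100% = high DMSO as cytotoxic control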); conditions: HD-MB03 medulloblastoma cells, stronger effect = higher value
# [16] = growth inhibition, single agents and combos, UWB1.289, cell-based, BGB or cisplatin combos, synergistic combos for chromothripsis tumors (AID 1671456; in the data active = inhibition above about 80%;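 also: cells exposed to compound for four days; 0% = vehicle DMSO and 100% = killing by high DMSO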); conditions: UWB1.289 ovarian carcinoma cells, stronger effect = higher value
# [17] = growth inhibition, MDA-MB-436, cell-based, BGB or cisplatin combos, synergistic combos for chromothripsis tumors (AID 1671458; call rule not given here;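 also: cells exposed for 96 hours; 0% = vehicle DMSO and 100% = killing by high DMSO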); conditions: MDA-MB-436 breast carcinoma growth inhibition, drug combinations, stronger effect = higher value
# [18] = BT084 cell growth, single and combined drugs, ICGC_MB145, cisplatin and BGB IC40 combos (AID 1671461; in the data active = inhibition above about 80%;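 also: cells exposed to drugs for 96 hours; 0% = vehicle DMSO and 100% = high DMSO full killing control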); conditions: BT084 medulloblastoma cells, drug combinations, stronger effect = higher value
# [19] = RCMB18 cell growth, single agent and combined, cisplatin and BGB IC40 combos (AID 1671462; in the data active = inhibition above about 80%;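 also: cells exposed to compound for four days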); conditions: RCMB18 medulloblastoma cells, stronger effect = higher value
# [20] = CRL1545 cell growth, single agent and combined, cisplatin and BGB IC20 combos (AID 1671464; in the data active = inhibition above about 80%;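 also: cells exposed to compound for 96 hours before readout; 0% = vehicle DMSO and 100% = high DMSO killing control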); conditions: CRL1545 osteosarcoma cells, stronger effect = higher value
# [21] = measured here: combination with BGB IC40, at 0.05 µM
# [22] = measured here: with BGB IC20 combination, at 0.5 µM
# [23] = measured here: with cisplatin IC20 combination, at 0.5 µM
# [24] = measured here: combination with cisplatin, at 0.5 µM
structure (smiles),measurement,setting,value
Cc1nnc(C(C)C)n1C1CC2CCC(C1)N2CC[C@H](NC(=O)C1CCC(F)(F)CC1)c1ccccc1 (some centres not stated),outcome,[1],inactive
same,outcome,[2],inactive
same,outcome,[3],inactive
same,outcome,[4],inactive
same,outcome,[5],inactive
same,viability,"[6]; at 0.000305 µM, OCI-C5x cells, with rucaparib 10 µM, 100% = cells with rucaparib alone",106% (inactive)
same,viability,"[6]; at 0.000305 µM, OCI-C5x cells, without rucaparib",101% (inactive)
same,viability,"[6]; at 0.000305 µM, OCI-P5x cells, with rucaparib 20 µM, 100% = cells with rucaparib alone",85.1% (active)
same,viability,"[6]; at 0.000305 µM, OCI-P5x cells, without rucaparib",83.1% (active)
same,viability,"[6]; at 0.00122 µM, OCI-C5x cells, with rucaparib 10 µM, 100% = cells with rucaparib alone",107% (inactive)
same,viability,"[6]; at 0.00122 µM, OCI-C5x cells, without rucaparib",98.5% (active)
same,viability,"[6]; at 0.00122 µM, OCI-P5x cells, with rucaparib 20 µM, 100% = cells with rucaparib alone",86.3% (active)
same,viability,"[6]; at 0.00122 µM, OCI-P5x cells, without rucaparib",79.3% (active)
same,viability,"[6]; at 0.00488 µM, OCI-C5x cells, with rucaparib 10 µM, 100% = cells with rucaparib alone",105% (inactive)
same,viability,"[6]; at 0.00488 µM, OCI-C5x cells, without rucaparib",107% (inactive)
same,viability,"[6]; at 0.00488 µM, OCI-P5x cells, with rucaparib 20 µM, 100% = cells with rucaparib alone",86.7% (active)
same,viability,"[6]; at 0.00488 µM, OCI-P5x cells, without rucaparib",91.1% (active)
same,viability,"[6]; at 0.0195 µM, OCI-C5x cells, with rucaparib 10 µM, 100% = cells with rucaparib alone",113% (inactive)
same,viability,"[6]; at 0.0195 µM, OCI-C5x cells, without rucaparib",107% (inactive)
same,viability,"[6]; at 0.0195 µM, OCI-P5x cells, with rucaparib 20 µM, 100% = cells with rucaparib alone",90.9% (active)
same,viability,"[6]; at 0.0195 µM, OCI-P5x cells, without rucaparib",90.2% (active)
same,viability,"[6]; at 0.0781 µM, OCI-C5x cells, with rucaparib 10 µM, 100% = cells with rucaparib alone",117% (inactive)
same,viability,"[6]; at 0.0781 µM, OCI-C5x cells, without rucaparib",107% (inactive)
same,viability,"[6]; at 0.0781 µM, OCI-P5x cells, with rucaparib 20 µM, 100% = cells with rucaparib alone",96% (active)
same,viability,"[6]; at 0.0781 µM, OCI-P5x cells, without rucaparib",94% (active)
same,viability,"[6]; at 0.313 µM, OCI-C5x cells, with rucaparib 10 µM, 100% = cells with rucaparib alone",111% (inactive)
same,viability,"[6]; at 0.313 µM, OCI-C5x cells, without rucaparib",99.8% (active)
same,viability,"[6]; at 0.313 µM, OCI-P5x cells, with rucaparib 20 µM, 100% = cells with rucaparib alone",95.9% (active)
same,viability,"[6]; at 0.313 µM, OCI-P5x cells, without rucaparib",94.1% (active)
same,viability,"[6]; at 1.25 µM, OCI-C5x cells, with rucaparib 10 µM, 100% = cells with rucaparib alone",118% (inactive)
same,viability,"[6]; at 1.25 µM, OCI-C5x cells, without rucaparib",108% (inactive)
same,viability,"[6]; at 1.25 µM, OCI-P5x cells, with rucaparib 20 µM, 100% = cells with rucaparib alone",98.8% (active)
same,viability,"[6]; at 1.25 µM, OCI-P5x cells, without rucaparib",93.2% (active)
same,viability,"[6]; at 5 µM, OCI-C5x cells, with rucaparib 10 µM, 100% = cells with rucaparib alone",108% (inactive)
same,viability,"[6]; at 5 µM, OCI-C5x cells, without rucaparib",112% (inactive)
same,viability,"[6]; at 5 µM, OCI-P5x cells, with rucaparib 20 µM, 100% = cells with rucaparib alone",96.7% (active)
same,viability,"[6]; at 5 µM, OCI-P5x cells, without rucaparib",95.4% (active)
CCC(=O)Nc1cccc(Oc2nc(Nc3ccc(N4CCN(C)CC4)cc3OC)ncc2Cl)c1,AC50,[1],9.34 µM (active)
same,AC50,[2],10.5 µM (active)
same,AC50,[3],7.42 µM (active)
same,AC50,[4],18.6 µM (active)
same,outcome,[5],inactive
same,fold change,"[7]; stronger effect = lower value, cell number ratio, induced over uninduced",0.756 (inactive)
same,fold change,[7]; measured here: relative caspase fold change +Dox/-Dox,0.553
same,cell count,"[7]; measured here: total cells with miR-34 induction, stronger effect = lower value",3260
same,cell count,[7]; measured here: total cells without miR-34 induction,4310
same,z-score,"[8]; MELAS cybrid survival, CellTiter-Glo 48 h, stronger effect = higher value",-0.403 (inactive)
same,z-score,"[8]; Rieske KO mouse fibroblast survival, CellTiter-Glo 72 h",0.64
NC1CCC(N[C@@H]2C[C@H]2c2ccccc2)CC1 (some centres not stated),outcome,[1],inactive
same,outcome,[2],inactive
same,outcome,[3],inactive
same,outcome,[4],inactive
same,outcome,[5],inactive
same,inhibition,"[9]; at 0.5 µM, stronger effect = higher value",20.5% (inactive)
same,inhibition,"[9]; measured here: combination with BGB IC20, at 0.005 µM",-7.63%
same,inhibition,"[9]; measured here: combination with BGB IC40, at 0.005 µM",-36.6%
same,inhibition,[9]; [21],-4.73%
same,inhibition,"[9]; measured here: combination with cisplatin, at 0.5 µM, stronger effect = higher value",61.5%
same,inhibition,"[9]; measured here: combination with cisplatin, at 5 µM, stronger effect = higher value",-33.8%
same,inhibition,"[10]; BGB combo, at 5 µM",-29.3%
same,inhibition,[10]; at 0.5 µM,-3.39% (inactive)
same,inhibition,"[10]; cisplatin combo, at 5 µM",-5%
same,inhibition,[10]; [22],-15.4%
same,inhibition,[10]; [23],-4.58%
same,inhibition,"[10]; single agent, at 5 µM",-15%
same,inhibition,"[11]; BGB IC20 combo, at 0.005 µM",1.45%
same,inhibition,"[11]; BGB IC40 combo, at 0.005 µM",-40%
same,inhibition,"[11]; BGB IC40 combo, at 0.05 µM",-44.5%
same,inhibition,[11]; at 0.5 µM,-31.6% (inactive)
same,inhibition,"[11]; cisplatin combo, at 0.05 µM",-50.3%
same,inhibition,"[11]; cisplatin combo, at 0.5 µM",-54.9%
same,inhibition,"[11]; cisplatin combo, at 5 µM",-29.9%
same,inhibition,"[11]; measured here: 5 uM single agent, at 5 µM",-0.182%
same,inhibition,[12]; at 0.5 µM,-25.6% (inactive)
same,inhibition,[12]; [21],-43.6%
same,inhibition,[12]; [24],-41.7%
same,inhibition,"[12]; measured here: combination with cisplatin, at 5 µM",-14.7%
same,inhibition,[13]; at 0.5 µM,0.26% (inactive)
same,inhibition,"[13]; measured here: with BGB IC20, at 0.5 µM",13%
same,inhibition,"[13]; measured here: with BGB IC20, at 5 µM",4.36%
same,inhibition,"[13]; measured here: with cisplatin IC20, at 0.5 µM",-8.09%
same,inhibition,"[13]; measured here: with cisplatin IC20, at 5 µM",0.769%
same,inhibition,"[13]; single agent, at 5 µM",26.6%
same,inhibition,[14]; at 0.5 µM,-30% (inactive)
same,inhibition,"[14]; measured here: combination with BGB at IC20, at 0.5 µM",8.8%
same,inhibition,"[14]; measured here: combination with cisplatin at IC20, at 0.5 µM",-54.3%
same,inhibition,[15]; at 0.5 µM,-7.1% (inactive)
same,inhibition,"[15]; measured here: combo with BGB at IC20, at 0.5 µM",-21.2%
same,inhibition,"[15]; measured here: combo with cisplatin at IC20, at 0.5 µM",17.1%
same,inhibition,[16]; at 0.5 µM,-1.76% (inactive)
same,inhibition,"[16]; measured here: inhibition with BGB combination, at 0.05 µM",-8.52%
same,inhibition,"[16]; measured here: inhibition with cisplatin combination, at 0.05 µM",-20.9%
same,inhibition,[17]; at 0.5 µM,-9.19% (inactive)
same,inhibition,"[17]; measured here: BGB combination, at 0.5 µM",-1.28%
same,inhibition,"[17]; measured here: BGB combination, at 5 µM",-16.2%
same,inhibition,"[17]; measured here: cisplatin combination, at 0.5 µM",-20.5%
same,inhibition,"[17]; measured here: cisplatin combination, at 5 µM",-12.9%
same,inhibition,[18]; at 0.5 µM,-8.52% (inactive)
same,inhibition,"[18]; cisplatin combination, at 0.5 µM",-9.89%
same,inhibition,"[18]; cisplatin combination, at 5 µM",-5.53%
same,inhibition,"[18]; measured here: BGB IC40 combination 0.05 uM, at 0.05 µM",65.9%
same,inhibition,"[18]; single agent, at 5 µM",3.43%
same,inhibition,[19]; at 0.5 µM,-11.5% (inactive)
same,inhibition,"[19]; cisplatin combo, at 5 µM",-6.41%
same,inhibition,"[19]; measured here: BGB IC40 combination, at 0.05 µM",-13.6%
same,inhibition,[19]; [24],-9.08%
same,inhibition,"[19]; single agent, at 5 µM",-32.3%
same,inhibition,[20]; at 0.5 µM,-40.7% (inactive)
same,inhibition,[20]; [22],-47.5%
same,inhibition,[20]; [23],-37.3%
same,inhibition,"[20]; single agent, at 0.05 µM",-32.5%
same,inhibition,"[20]; single agent, at 5 µM",-26.5%
